# Assay results as given in PubChem BioAssay AID1509 (The Scripps Research Institute Molecular Screening Center, 2009).
# The campaign covered roughly 220,000 compounds. About 770 (0.35%) were called active. The full list was thinned out, with actives kept by preference. Unmarked numbers belong to inactive results. Rule as the data show it: active = activation above about 11%; inactive = the rest.
# Biological target: Sphingosine 1-phosphate receptor 4 (Homo sapiens) (UniProt O95977)
# Test: S1P4 receptor agonists, primary screen, cell-based (AID 1509);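 also: 0% = DMSO vehicle and 100% = reference agonist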
# Conditions: S1P4-expressing cell line, agonist reporter assay; at 4.98 µM; hits give high values
# Chain of Sphingosine 1-phosphate receptor 4 (Homo sapiens) (O95977 whole entry, looked up): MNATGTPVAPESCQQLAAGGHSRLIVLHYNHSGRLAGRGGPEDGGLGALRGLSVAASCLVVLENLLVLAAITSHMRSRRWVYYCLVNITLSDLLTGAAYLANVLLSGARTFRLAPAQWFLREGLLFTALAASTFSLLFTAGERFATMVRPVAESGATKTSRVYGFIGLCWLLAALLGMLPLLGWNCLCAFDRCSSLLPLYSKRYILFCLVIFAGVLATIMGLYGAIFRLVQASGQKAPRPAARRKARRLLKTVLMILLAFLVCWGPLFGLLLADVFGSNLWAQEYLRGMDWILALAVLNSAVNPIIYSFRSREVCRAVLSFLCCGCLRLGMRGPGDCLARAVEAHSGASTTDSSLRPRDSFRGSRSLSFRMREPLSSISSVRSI
row,Compound,activation
1,CCCCCNC(=O)c1cccnc1SCC(=O)Nc1ccccc1OC,19.3% (active)
2,O=C(COC(=O)Cc1ccc(F)cc1)Nc1cc(S(=O)(=O)N2CCOCC2)ccc1N1CCCC1,17.3% (active)
3,COc1ccc(/C=C2\N=C3CCCN3C2=O)cc1,0.59%
4,O=C(NC1CCCCC1)C1CCCN(S(=O)(=O)c2ccc(Br)s2)C1 (stereo not drawn),1.69%
5,CCCCOc1ccc(-c2nnc(-c3ccco3)o2)cc1,0.55%
6,Cc1cc(C(=O)NNC(=O)CCC2CCCCC2)c(C)o1,0.49%
7,CC1CCCN(CC(O)COc2ccc3c(c2)OCO3)C1 (stereo not drawn),0.61%
8,COc1ccc(-n2c(C)cc(C(=O)COC(=O)c3cc(OC)c(OC)cc3NC(=O)c3cccs3)c2C)cc1,-0.44%
9,Cc1noc(C)c1COC(=O)c1cc2ccccc2cc1O,-2.59%
10,NC(=O)COC(=O)c1sc2cc(F)ccc2c1Cl,0.19%
11,Cc1nn(-c2ccccc2)c(Cl)c1/C=C/C(=O)c1ccc(O)cc1,4.66%
12,Brc1ccc(-c2n(-c3ccccn3)c3ccccc3[n+]2-c2ccccn2)cc1,-0.47%
13,O=C(NNC(=O)C1C2CCC(C2)C1C(=O)O)c1ccc(Cl)cc1 (stereo not drawn),1.68%
14,C=CCNC(=O)c1ccccc1NC(=O)c1ccc(Cl)c(S(=O)(=O)Nc2cccc(C)c2C)c1,2.53%
15,O=C(CSc1ccccc1)Nc1cc(Cl)ccc1Oc1ccccc1,0.59%
16,CC(=O)Nc1ccc(S(=O)(=O)N2CCN(c3ccc([N+](=O)[O-])c(NCCN4CCOCC4)c3)CC2)cc1,0.49%
17,COc1ccccc1C(c1nnnn1C(C)(C)C)N1CCN(Cc2ccccc2)CC1 (stereo not drawn),-1.97%
18,N/C(=N\OC(=O)Cc1ccc([N+](=O)[O-])cc1)c1ccccn1,15.5% (active)
19,O=c1c2ccccc2nnn1CSc1nnnn1-c1ccccc1,0.58%
20,Cc1cc(C)cc(Oc2nc3c(C)cccn3c(=O)c2/C=C(\C#N)C(=O)NC2CCS(=O)(=O)C2)c1 (stereo not drawn),2.53%
21,CC(=O)OC(C(=O)NC1CCCCC1)c1ccccc1 (stereo not drawn),0.59%
22,CCOc1ccc(N2C(=O)CC(N(CCc3ccc(OC)c(OC)c3)C(=S)Nc3ccccc3)C2=O)cc1 (stereo not drawn),1.87%
23,C=CCn1c(SCn2nnc3ccccc3c2=O)nnc1-c1ccc(Cl)cc1,19% (active)
24,O=C(NNS(=O)(=O)c1ccccc1)c1cnn(-c2ccc(Cl)cc2)c1C(F)(F)F,1.09%

row,Compound,activation
1,O=C(COC(=O)C1CCN(S(=O)(=O)c2ccc3c(c2)OCCO3)CC1)Nc1ccccc1OC(F)F,2.37%
2,CCC(C)NC(=O)C1c2ccccc2Oc2ccccc21 (stereo not drawn),15.7% (active)
3,CC(=O)c1c(N2CCN(c3ccc(F)cc3)CC2)nc(=S)n(-c2ccccc2)c1C,0.51%
4,CCN(CC)C(=O)Cn1cc(S(=O)(=O)CC(=O)NCc2ccc3c(c2)OCO3)c2ccccc21,-1.22%
5,CC1=CC=CC2=N/C(=N\S(=O)(=O)c3ccc(F)cc3F)c3ccccc3CN12,1.89%
6,COC(=O)c1c(NC(=O)CN2C(=O)NC(CCc3ccccc3)C2=O)sc2c1CCCCC2 (stereo not drawn),0.65%
7,CCOc1ncccc1C(=O)N(CC)CC(=O)Nc1ccc(NC(C)=O)cc1,0.47%
8,O=C1CCCc2nn(-c3ccccc3)nc21,-2.78%
9,O=C(COC(=O)c1cc([N+](=O)[O-])ccc1NCc1ccccc1)NC1CCCCC1,15.3% (active)
10,N#Cc1ccccc1Sc1ccccc1C(=O)OCC(=O)NC1CCCCC1,2.4%
11,CC(=O)c1cccc(NC(=O)Nc2ccc(C)cc2)c1,-3.97%
12,COc1ccc(S(=O)(=O)NC(C)C)cc1C(=O)NC1CCCCC1,1.54%
13,COCCn1c(SCc2nnc(-c3ccc(OC)c(OC)c3)o2)nc2sc3c(c2c1=O)CCC3,1.63%
14,CCC(=O)/C(=C(/O)c1ccccc1)c1nc2ccccc2[nH]1,12.3% (active)
15,CS(=O)(=O)c1sc(C(=O)NC(=S)Nc2ccc(OC(F)(F)F)cc2)c2c1C=CCC2,-1.4%
16,CCCCCc1nnc(NC(=O)c2ccc(=O)n(C)n2)s1,0.34%
17,Cn1nnnc1NCc1ccc(Cl)c(Cl)c1,0.14%
18,Cc1cc(C)c(C#N)c(SCc2ccccc2C(=O)O)n1,0.52%
19,CCOC(=O)COc1nc(C)cc(C(F)(F)F)c1C#N,-0.16%
20,CCC(C)NC(=O)N[C@@H](CCSC)C(=O)O (stereo partly drawn),1.44%
21,COc1ccc(NC(=O)CSc2ncnc3[nH]ncc23)cc1,-1.23%
22,COc1ccccc1N1N=C(c2cccs2)CC1c1ccccc1 (stereo not drawn),7.12%
23,CC(C)(C)c1ccc(/C=C2\Oc3c(ccc(O)c3CN3CCN(CCO)CC3)C2=O)cc1,0.44%
24,Cn1c(=O)c2c(nc(N3CCOCC3)n2CCNC2=NCCC2)n(C)c1=O,-3.47%
